Several values for one entry are separate records, joined by “and”; a condition that tells them apart may be missing. Equal entries are not always repeated. Hit rate of the full screen: of about 75,000 compounds, about 5,700 (7.6%) were called active. Entries that show only a call come without a potency. Not shown: some 7% with an inconclusive outcome. The sample holds actives, similar compounds and a random draw of the others, so the mix is not that of the screen. Values without a mark were called inactive. The call rests on the fitted dose curve; in most records, active means well fitted inhibition curve with a large enough effect; inconclusive means small, poorly fitted or top-dose-only effect; inactive means no such curve, though single readings can be large or run the other way.
These compounds were tested against 3-hydroxyacyl-CoA dehydrogenase type-2 (Homo sapiens) (UniProt Q99714) (assay: qHTS Assay for Inhibitors of HSD17B4, hydroxysteroid (17-beta) dehydrogenase 4). Settings: recombinant HSD17B10, NADH fluorescence kinetic; series mostly up to 57.1 µM.
From the text: Assay Overview: NIH Molecular Libraries Screening Centers Network [MLSCN] NIH Chemical Genomics Center [NCGC] Structural Genomics Consortium [SGC] Grant number: None HADH2: Hydroxyacyl-Coenzyme A dehydrogenase, type II, was supplied by researchers at the Structural Genomics Consortium, Oxford University lab (PI Udo Oppermann). The mitochondrial enzyme 17-hydroxysteroid dehydrogenase type 10 (HSD17-10) previously classified as type II hydroxyacyl-CoA dehydrogenase (HADH2) catalyzes the NAD+ dependent oxidation of a variety of substrates including acyl-CoAs, androgens and neurosteroids as well as bile acids(Shafqat N, Marschall HU, Filling C, et al. Biochemical Journal. 2003;376(Pt 1):49-60). […] The enzyme was produced by E.coli fermentation as His-tagged recombinant for the purpose of X-ray structure determination, and had been mass-spectrometry characterized. Inhibition of HADH2 activity was screened by utilizing beta-hydroxybutyryl coenzyme A as an electron donor and NAD+ as an electron acceptor/cofactor. An increase in the fluorescence intensity due to conversion of NAD+ to NADH was used to measure the enzyme activity.
Assay Protocol: Buffer: 100 mM Tris-HCl pH 9.0, containing 0.01 % Tween-20. Reagents/Controls: Buffer in columns 3 and 4 as negative control (no enzyme). Substrate/cofactor solution: 1 mM NAD+ and 90 uM beta-hydroxybutyryl coenzyme A (Sigma-Aldrich, St. Louis, MO) final concentrations dispensed throughout the plate. Enzyme: 20 nM HADH2 final concentration in columns 1, 2, 5-48. Column 1 is neutral (100% activity). Column 2 contained titration of apomorphine (Sigma-Aldrich, A 4393, PubChem CID 2215, top concentration 500 uM, then 1:2 dilution in duplicate) Assay Steps: Three uL of enzyme were dispensed to 1536-well Greiner black solid bottom plates. Compounds and controls (23 nL) were transferred via Kalypsys PinTool. The plates were incubated for 15 min at room temperature, and then 1 uL of substrate/cofactor solution was added to start the reaction. The plates were immediately transferred to and read every 30 seconds for 4 min on ViewLux High-throughput CCD imager (Perkin-Elmer) using 360 nm excitation and 450 nm emission fluorescence protocol. The fluorescence intensity difference between the last and the first time points was used to compute reaction progress.
Further: nearly all actives have a fitted effect of over 70% in size.
Potency means the concentration at half of the fitted maximal effect.

| Structure (SMILES) | Potency | activity change, negative = inhibition |
| --- | --- | --- |
| O=C(Cc1ccccc1)n1nc(-c2ccccc2)nc1NCc1ccco1 | inactive |  |
| CCN1C(=O)C(C(=O)NC(C)c2ccccc2)C2CC1(C)Oc1ccccc12 (stereo not drawn) | inactive |  |
| O=C(CCCCn1c(=O)[nH]c2ccccc2c1=O)NCc1ccc2c(c1)OCO2 | inactive |  |
| Cc1cc2nc3c(=O)[nH]c(=O)nc-3n(C[C@H](O)[C@H](O)[C@H](O)CO)c2cc1C | 15.8 µM (active) |  |
| COc1ccc(OC)c(CNC(=O)CCc2nc(-c3cccs3)no2)c1 | inactive |  |
| O=C(NC1CCCCC1)C1CCCN(S(=O)(=O)c2cccs2)C1 (stereo not drawn) | inactive |  |
| Nc1nonc1-c1nc2ccccc2n1CCC(=O)O | inactive |  |
| C/C=C1\C(=O)C[C@@H]2[C@@H]3CCC4=CC(=O)CC[C@@]4(C)[C@H]3CC[C@@]12C | inactive |  |
| CCc1nc(Nc2ccc3nccnc3c2)c2oc3ccccc3c2n1 | 12.6 µM (active) |  |
| Cc1ccc(NC(=O)CCN2CCc3ccccc3C2)cc1 | inactive |  |
| CC(=O)Oc1ccccc1C(=O)Nc1ncc([N+](=O)[O-])s1 | inactive |  |
| COc1cccc(Nc2ncc3ncc(=O)n(C4CC4)c3n2)c1 | inactive |  |
| CC(C)CO/N=C1/C[C@@H](O)[C@@H](O)[C@@H]2[C@@H]3C(=O)N(C[C@@H]4CCCO4)C(=O)[C@H]3CC[C@@H]12 |  | 9.42% [at 11.4 µM] |
| O=C(Nc1ccccc1)Nc1ccccc1C(=O)NCc1ccco1 | inactive |  |
| CC(C)N(CCNC(=O)c1ccc(-n2c(=O)c(=O)[nH]c3ccccc32)cc1)C(C)C | inactive |  |
| Cc1ccc2[nH]c(=O)c(COC(=O)c3ccccn3)cc2c1 | inactive |  |
| Cc1ccc(NC(=O)c2cccc(N(C)C)c2)cc1NC(=O)c1ccc(O)cc1 | 31.6 µM (active) |  |
| CCCOC(=O)c1[nH]c2c(c1C)C(=O)CC(c1cc(OC)c(OC)c(OC)c1)C2 (stereo not drawn) | inactive |  |
| CN1CCN(c2ncc3nc(-c4ccc(Cl)cc4)c(=O)n(-c4ccccc4)c3n2)CC1 | 25.1 µM (active) |  |
| CCOC(=O)c1sc(=S)n2c1[nH]c(=O)c1ccc(C(=O)OC)cc12 | 20 µM (active) |  |
| COc1ccc2c(=O)cc(-c3ccccc3)oc2c1O | inactive |  |

| Structure (SMILES) | Potency | activity change, negative = inhibition |
| --- | --- | --- |
| Cc1nnc(SCC(=O)NCc2ccccc2)s1 | inactive |  |
| COc1ccc2[nH]cc(CCNc3cc(-c4ccccc4CN(C)C)ncn3)c2c1 | inactive |  |
| O=C(Nc1cccc(C(=O)N2CCCC2)c1)c1ccccc1 | inactive |  |
| CCCCCNC(=O)Cc1ccc(OC)cc1 | inactive |  |
| Cn1c(C(=O)N2CCC(C(N)=O)CC2)cc2c(=O)n(C)c3ccccc3c21 | inactive |  |
| Cc1ccnc(SCCn2c(N(C)Cc3ccccc3)nc3c2c(=O)n(C)c(=O)n3C)n1 | 31.6 µM (active) |  |
| O=C(CSc1nnc(-c2cccs2)n1-c1ccccc1)NCc1ccco1 | inactive |  |
| O=C(O)c1nn(-c2ccc(Cl)cc2)c2c1C(=O)c1ccccc1C2=O |  | -2.81% [at 11.4 µM] |
| CCCN1[C@H](C(=O)OC)C[C@@]2(O)[C@@H](O)[C@@H](O)[C@@H](O)C[C@@H]12 | inactive |  |
| CCOC(=O)C1CCCN(C(=O)CN(c2ccc(OC)cc2)S(=O)(=O)c2c(C)noc2C)C1 (stereo not drawn) | inactive |  |
| COc1ccc(-c2nc(CS(=O)CC(=O)NCc3cccnc3)c(C)o2)cc1OC (stereo not drawn) | 25.1 µM (active) |  |
| COC(=O)[C@@H]1CC[C@H](C)[C@@H](c2ccc(C)cc2)N1C(=O)c1ccc(/C=N\O[C@@H](C)c2cn([C@H](CO)Cc3ccccc3)nn2)cc1 |  | -0.702% [at 11.4 µM] and -3.31% [at 11.4 µM] |
| COCCn1c(CN2CCC(Cc3ccccc3)CC2)nc2c1c(=O)n(C)c(=O)n2C | inactive |  |
| C#CC(C)(C)NC(=O)CSc1nc2c(c(=O)n(C)c(=O)n2C)n1CCCC | inactive |  |
| CC(C)c1ccc2c(c1)c(SC(C)(C)C)c(CC(C)(C)C(=O)O)n2Cc1ccc(Cl)cc1 | 10 µM (active) and 3.98 µM (active) |  |
| c1ccc(CSc2nnc(-c3ccco3)n2Cc2ccccc2)cc1 | inactive |  |
| COC(=O)[C@@H]1CC[C@H](C)[C@@H](c2ccc(C)cc2)N1C(=O)c1ccc(/C=N\OC[C@@H](O)COCc2ccco2)cc1 |  | -1.91% [at 11.4 µM] |
| CCCCN(CC)C(=O)CN(C)S(=O)(=O)c1cccc2nsnc12 | inactive |  |
| CCCN(C/C=C\I)[C@@H]1CCc2cccc(O)c2C1 | inactive |  |
| O=C1c2cccc3cccc(c23)N1CN1CCN(c2ccccn2)CC1 | inactive |  |
| Cc1cccn2c(=O)c3cc(C#N)c(=NC(=O)c4cccnc4)n(CC4CCCO4)c3nc12 (stereo not drawn) | 7.94 µM (active) |  |

| Structure (SMILES) | Potency | activity change, negative = inhibition |
| --- | --- | --- |
| CCOC(=O)CC1=CC(=O)Nc2ccccc2N1 | inactive |  |
| Cc1cccn2c(=O)c3cc(C#N)c(=O)n(CCCN4CCOCC4)c3nc12 | 31.6 µM (active) |  |
| CCOC(=O)N1CCC(NC(=O)c2cnn3ccccc23)CC1 | 31.6 µM (active) |  |
| Cn1c(=O)n(C)c2cc(C(=O)Nc3ccc4c(c3)OCO4)ccc21 | inactive |  |
| CN(C)c1cc2c(Nc3ccc4c(cnn4Cc4ccccc4)c3)ncnc2cn1 | inactive |  |
| Cc1ccc(S(=O)(=O)NC(=O)NN2C[C@H]3CCC[C@@H]3C2)cc1 | inactive |  |
| CN1CCN(Cc2c(O)ccc3c2oc(=O)c2ccccc23)CC1 | inactive |  |
| CCOc1ccc2nc(N3CCCN(C(=O)Nc4ccccc4C)CC3)c(C#N)cc2c1 | inactive |  |
| COc1ccc(-n2c(SCC(=O)OC(C)C)nnc2-c2ccccn2)cc1 | inactive |  |
| O=C(OCc1nnc(-c2ccccc2)o1)c1ccc2c(c1)C(=O)N(CCc1ccccc1)C2=O | inactive |  |
| CN(C)CCCCNC(=O)c1ccc(Cc2nc3ccccc3[nH]2)cc1 | inactive |  |
| CCOc1ccc(NC(=O)Nc2cc(C)ccc2OC)cc1 | inactive |  |
| Cn1c(=O)n(CCc2ccccc2)c(=O)c2c1nc1n2CCCN1c1ccccc1 | inactive |  |
| COC(=O)c1c(NC(=O)c2cccs2)sc2c1CCCC2 | 31.6 µM (active) |  |
| CC(=O)Nc1cccc(-c2cnc3ccccc3n2)c1 | inactive |  |
| CN(C(=O)COc1nnc(-c2cccs2)c(-c2cccs2)n1)c1ccccc1 | inactive |  |
| C#CCNc1nc(C(C)C)nc2c1nnn2Cc1ccccc1F | inactive |  |
| COc1ccc(OC)c2[nH]c(=O)c(CCNC(=O)C(C)(C)C)cc12 | inactive |  |
| CCOC(=O)N1CCN(C(=O)C2CC(c3ccc(F)cc3)=NO2)CC1 (stereo not drawn) | inactive |  |
| COc1cccc(-n2cc3c(c2-c2ccccc2)c(=O)n(C)c(=O)n3C)c1 | inactive |  |
| CC1CCCCC1NC(=O)CCS(=O)(=O)c1cccc2nonc12 (stereo not drawn) | inactive |  |

— PubChem BioAssay AID893 (National Center for Advancing Translational Sciences (NCATS), 2007)
